Data as given in PubChem BioAssay (NCATS).
Inconclusive results are not listed. Entries that show only a call come without a potency. A number with no mark means an inactive call. The source made the active and inactive calls. The call rests on the fitted dose curve. Numbered stars: 1 amine (or outer) side, 2 acyl side, 3 side chain; on linkers, the order of the positions; unused ones are H or OH. Bridge positions count the residues as written; N and C are the ends. Square brackets hold non-standard residues; d marks the D form. Peptide text beside a SMILES is read from it. * marks the point of attachment. ξ: configuration not given here. pTerphenylCO(4''-OnC5H11) = CCCCCOc1ccc(-c2ccc(-c3ccc(C(=O)*)cc3)cc2)cc1; ξOrn(4,5-diOH) = O=C(C(CC(O)C(O)N[*:3])N[*:1])[*:2]; ξhTyr(βξ-OH,γξ-OH) = NC(C(=O)O)C(O)C(O)c1ccc(O)cc1; ξPro(3ξ-OH,4ξ-Me) = CC1CNC(C(=O)O)C1O; Hyp = O=C(O)[CH]1C[CH](O)CN1

Test: Primary qHTS for Vero E6 cytotoxicity: counterscreen for inhibitors of SARS-S pseudo-typed particle cell entry (AID 1479150)
Details: cell viability; series mostly up to 57.1 µM

| Compound | Potency | activity change, negative = cytotoxicity |
| --- | --- | --- |
| COc1cc(CNC(=O)CCCC/C=C/C(C)C)ccc1O | inactive |  |
| C=CC(=O)N1CCCC(n2nc(-c3ccc(Oc4ccccc4)cc3)c3c(N)ncnc32)C1 (configuration not stated) | inactive |  |
| CO[C@H]1C[C@@H]2CC[C@@H](C)[C@@](O)(O2)C(=O)C(=O)N2CCCC[C@H]2C(=O)O[C@H]([C@@H](C)C[C@@H]2CC[C@@H](O)[C@H](OC)C2)CC(=O)[C@H](C)/C=C(\C)[C@@H](O)[C@@H](OC)C(=O)[C@H](C)C[C@H](C)/C=C/C=C/C=C/1C | inactive |  |
| CCCCCOc1ccc(-c2ccc(-c3ccc(C(=O)NC4CC(O)C(O)NC(=O)C5C(O)C(C)CN5C(=O)C(C(C)O)NC(=O)C(C(O)C(O)c5ccc(O)cc5)NC(=O)C5CC(O)CN5C(=O)C(C(C)O)NC4=O)cc3)cc2)cc1 (stereo not drawn) ({pTerphenylCO(4''-OnC5H11)}-[ξOrn(4,5-diOH)]T[Hyp][ξhTyr(βξ-OH,γξ-OH)]T[ξPro(3ξ-OH,4ξ-Me)]; lactam 1-C; configuration not given here) | inactive |  |
| CCCCC(=O)N(Cc1ccc(-c2ccccc2-c2nn[nH]n2)cc1)[C@H](C(=O)O)C(C)C | inactive |  |
| CO[C@H]1C[C@H](O[C@@H]2[C@H](C)O[C@H](O[C@@H]3/C(C)=C/C[C@@H]4C[C@@H](C[C@]5(C=C[C@H](C)[C@@H](C6CCCCC6)O5)O4)OC(=O)[C@@H]4C=C(C)C(O)[C@H]5OC/C(=C\C=C\[C@@H]3C)[C@]54O)C[C@@H]2OC)O[C@@H](C)[C@@H]1O (some centres not stated) | inactive |  |
| COc1ccc2c(c1)OC(C)(C)C(c1ccccc1)C2c1ccc(OCCN2CCCC2)cc1 (configuration not stated) | inactive |  |
| C[C@]12C=CC(=O)C=C1CC[C@@H]1[C@@H]2[C@@H](O)C[C@@]2(C)[C@H]1CC[C@]2(O)C(=O)COP(=O)(O)O |  | -2.88% [at 11.4 µM] |
| O=C(O)c1cc(O)c2c(c1)[C@H]([C@H]1c3cc(C(=O)O)cc(O)c3C(=O)c3c(O[C@@H]4O[C@H](CO)[C@@H](O)[C@H](O)[C@H]4O)cccc31)c1cccc(O[C@@H]3O[C@H](CO)[C@@H](O)[C@H](O)[C@H]3O)c1C2=O | inactive |  |
| CCCCCCCCC=CCCCCCCCC(=O)NCCOC(=O)CC(C(=O)O)S(=O)(=O)O (configuration not stated) | inactive |  |
| C[C@@]12CCCCC[C@@H](Cc3ccc(O)cc31)[C@H]2N | inactive |  |
| OCCOc1ccc(/C(=C(/CCCl)c2ccccc2)c2ccccc2)cc1 | inactive |  |
| CC1(S(=O)(=O)O)CC(=O)c2ccccc2C1=O (configuration not stated) | inactive |  |
| NCCCC[C@H](NC(=O)[C@@H]1CCCN1C(=O)[C@@H]1CSSC[C@H](NC(=O)CNC(=O)CNC(=O)CN)C(=O)N[C@@H](Cc2ccc(O)cc2)C(=O)N[C@@H](Cc2ccccc2)C(=O)N[C@@H](CCC(N)=O)C(=O)N[C@@H](CC(N)=O)C(=O)N1)C(=O)NCC(N)=O (H-GGGCYFQNCPKG-NH2; disulfide 4-9) | inactive |  |
| NCCS[As](SCCN)c1ccc(Nc2nc(N)nc(N)n2)cc1 | inactive |  |
| N=C(N)c1ccc(/C=C/c2ccc(C(=N)N)cc2O)cc1 | inactive |  |
| CN(C)C(=O)c1cc2cnc(Nc3ccc(N4CCNCC4)cn3)nc2n1C1CCCC1 | inactive |  |
| CCc1cc2c(cc1CC)CC(NC[C@H](O)c1ccc(O)c3[nH]c(=O)ccc13)C2 | inactive |  |
| CC(=O)O[C@H]1C[C@@H]2CC[C@@H]3[C@H](CC[C@@]4(C)[C@H]3C[C@H](N3CC[N+](C)(C)CC3)[C@@H]4OC(C)=O)[C@@]2(C)C[C@@H]1N1CC[N+](C)(C)CC1 | inactive |  |
| CNC(C)C(O)c1ccccc1 (configuration not stated) | inactive |  |
| C(=C\c1ccncc1)/c1ccccc1 | inactive |  |

Test: Cytotoxicity counterscreen for inhibitors of SARS-CoV-2 cell entry (AID 1645845); further: nearly all actives have a fitted effect of over 50% in size; further: potency means the concentration at half of the fitted maximal effect
Details: cell viability (SARS-CoV-2 entry assay cells); series mostly up to 57.1 µM
How it was run: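 Counterscreen run in the same HEK293-ACE2 line as the pseudotyped-particle entry assay, without particles. Viability after 48 h at 37 C was read as ATP luminescence, scaled between cell-containing and cell-free wells.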

| Compound | Potency | activity change, negative = cytotoxicity |
| --- | --- | --- |
| COc1cc(CNC(=O)CCCC/C=C/C(C)C)ccc1O | inactive |  |
| CO[C@H](C(=O)[C@@H](O)[C@@H](C)O)C1Cc2cc3cc(O[C@H]4C[C@@H](O[C@H]5C[C@@H](O)[C@H](O)[C@@H](C)O5)[C@@H](O)[C@@H](C)O4)c(C)c(O)c3c(O)c2C(=O)[C@H]1O[C@H]1C[C@@H](O[C@H]2C[C@@H](O[C@H]3C[C@](C)(O)[C@H](O)[C@@H](C)O3)[C@H](O)[C@@H](C)O2)[C@H](O)[C@@H](C)O1 (some centres not stated) | inactive |  |
| CO[C@H]1C[C@H](O[C@@H]2[C@H](C)O[C@H](O[C@@H]3/C(C)=C/C[C@@H]4C[C@@H](C[C@]5(C=C[C@H](C)[C@@H](C6CCCCC6)O5)O4)OC(=O)[C@@H]4C=C(C)C(O)[C@H]5OC/C(=C\C=C\[C@@H]3C)[C@]54O)C[C@@H]2OC)O[C@@H](C)[C@@H]1O (some centres not stated) | inactive |  |
| C/C(O)=C(\C#N)C(=O)Nc1ccc(C(F)(F)F)cc1 | 8.91 µM (active) |  |
| CCCCCCCCC=CCCCCCCCC(=O)NCCOC(=O)CC(C(=O)O)S(=O)(=O)O (configuration not stated) | inactive |  |
| OCCOc1ccc(/C(=C(/CCCl)c2ccccc2)c2ccccc2)cc1 | inactive |  |
| NCCS[As](SCCN)c1ccc(Nc2nc(N)nc(N)n2)cc1 | inactive |  |
| CC(C)C[C@H](NC(=O)CNC(=O)c1cc(Cl)ccc1Cl)B1OC(=O)C(CC(=O)O)(CC(=O)O)O1 | 0.794 µM (active) |  |
| CN(C)C(=O)c1cc2cnc(Nc3ccc(N4CCNCC4)cn3)nc2n1C1CCCC1 | inactive |  |
| COc1cc2c(cc1O)CCN[C@]21CS[C@@H]2c3c(OC(C)=O)c(C)c4c(c3[C@H](COC1=O)N1[C@@H]2[C@H]2c3c(cc(C)c(OC)c3O)C[C@@H]([C@@H]1O)N2C)OCO4 |  | -20.3% [at 11.3 µM] |
| CNC(C)C(O)c1ccccc1 (configuration not stated) | inactive |  |
